Screening results deposited in PubChem BioAssay by National Center for Advancing Translational Sciences (NCATS).
VDR inh: inhibitors of human vitamin D receptor; VDR-SRC2-3 peptide fluorescence polarization, 2 h; Potency, µM, without a hit: max response, negative = inhibition, usual class: inhibitors; 400,000 compounds, 0.93% hits
Target sequence (P11473 whole entry, looked up): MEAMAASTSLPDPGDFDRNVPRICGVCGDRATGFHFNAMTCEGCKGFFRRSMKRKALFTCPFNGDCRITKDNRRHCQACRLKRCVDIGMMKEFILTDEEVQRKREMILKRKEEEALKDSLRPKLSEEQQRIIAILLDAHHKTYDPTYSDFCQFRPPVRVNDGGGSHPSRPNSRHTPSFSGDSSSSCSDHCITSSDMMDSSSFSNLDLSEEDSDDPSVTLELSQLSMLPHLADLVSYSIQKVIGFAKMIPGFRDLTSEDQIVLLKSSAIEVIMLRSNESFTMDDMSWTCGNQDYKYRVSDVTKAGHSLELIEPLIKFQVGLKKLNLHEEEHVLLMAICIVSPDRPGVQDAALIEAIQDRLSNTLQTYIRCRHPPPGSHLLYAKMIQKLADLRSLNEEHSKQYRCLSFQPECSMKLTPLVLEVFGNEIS
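Compounds are added to VDR with labelled SRC2-3 coactivator peptide and held 2 h at room temperature. Inhibition of the VDR–peptide interaction is then read as a change in fluorescence polarization.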
GCN5L2 inh: GCN5L2 (KAT2A) acetyltransferase inhibition; 390,000 compounds, 0.21% hits; GCN5L2 HAT assay, ThioGlo1 CoA-SH fluorescence; Potency, µM (top dose mostly 58.9 µM), without a hit: top-dose activity change, negative = inhibition, most hits filed as inhibitors; Q92830
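Enzyme at 20nM final was mixed with library compounds for 15 min at room temperature. Peptide H3(1-25) at 75uM, acetyl-CoA at 70uM and ThioGlo1 at 50uM were then added. Plates were read immediately and after 20 min (Ex340nm/Em540nm).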
DT40 TDP1 CPT: DT40-hTDP1 cell growth loss with CPT. chicken DT40 Tdp1-/-;hTDP1 cells + 20 nM CPT, ATP luminescence, 48 h. Potency, µM (doses to about 46.2 µM), without a hit: top-dose activity change, negative = growth inhibition, hits mostly inhibitors. 420,000 compounds, 12% hits; further: nearly all actives have a fitted effect of over 55% in size
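Chicken DT40 Tdp1-/- cells complemented with human TDP1, 400 cells/well, exposed to compounds plus 20 nM camptothecin for at least 48 h at 37 C; viability read as ATP content by CellTiter-Glo luminescence.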
PLK1 PBD inh: inhibitors of human PLK1 polo-box domain binding | AID 720504 | Potency, µM, for the others: max response, negative = inhibition, usual class: inhibitors | Plk1 PBD binding of FITC phosphopeptide, fluorescence polarization | P53350 | 360,000 compounds, 2.8% hits; further: series mostly up to about 57 µM; nearly all actives have a fitted effect of over 65% in size
TDP1 cell noCPT: qHTS for Inhibitors of human tyrosyl-DNA phosphodiesterase 1 (TDP1): qHTS in cells in absence of CPT; DT40 Tdp1-/- hTDP1 cells, no CPT, ATP luminescence, 48 h; Potency, µM (top dose mostly 46.2 µM), inactives show at the highest dose activity change, negative = growth inhibition, usual class: inhibitors; 420,000 compounds, 15% hits; AID 686978, 2013; further: nearly all actives have a fitted effect of over 55% in size
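Luminescent ATP content (CellTiter-Glo) served as the growth readout. Knockout chicken DT40 cells expressing human TDP1 were exposed to compounds without camptothecin for a minimum 48 hr at 37 °C.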
TDP1 block: TDP1 (human) enzyme inhibition. 350,000 compounds, 0.28% hits. Potency, µM (top dose mostly 130 µM), inactives show at the highest dose activity change, negative = inhibition, most hits filed as inhibitors. AID 485290. Q9NUW8. recombinant TDP1, AlphaScreen DNA substrate cleavage; further: nearly all actives have a fitted effect of over 40% in size
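AlphaScreen read-out: signal falls as enzyme removes the 3' tyrosine-FITC from a 5'-biotinylated DNA oligo (15 nM, 5 min, RT). Enzyme was E. coli-made recombinant Tdp1 at 1 nM, exposed to compound for 15 min beforehand; beads 10 ug/ml, 10 min.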
Starred values were filed as active, the others as inactive; ? = inconclusive; / = no result given; [ ] = dose if it differs, or a comment. Sampled rows, rich in hits. Any-hit rate of the full collection: about 18%. The call rests on the fitted dose curve; in most records, active means well fitted curve in the direction sought with a large enough effect; inconclusive means small, poorly fitted or top-dose-only effect, or another doubt; inactive means no such curve, though single readings can be large; an effect the other way counts as inactive or inconclusive. On the % scale 0 is the no-effect control and ±100 the full control effect; potency means the concentration at half of the fitted maximal effect.

SMILES	VDR inh	GCN5L2 inh	DT40 TDP1 CPT	PLK1 PBD inh	TDP1 cell noCPT	TDP1 block
C=CC(C)(C)c1[nH]cnc1/C=C1\NC(=O)C(C(C)C)NC1=O (stereo not given)	-21%	-20%	12µM*	-3%	16µM*	/
CCC1(C2CCN(Cc3ccc(OC)cc3)CC2)NC(=O)N(CC2COc3ccccc3O2)C1=O (stereo not given)	/	/	-16%[9.04 µM]	/	?	/
CCOC(=O)c1sc2nccc(OC)c2c1N=CN(C)C	-7%	-6%	0%	-14%	-3%	-3%
O=C(CS(=O)(=O)Cc1ccccc1)N1CCN(c2cccc(C(F)(F)F)c2)CC1	-14%	6%	?	30µM*	?	3%
Cc1csc(NC(=O)CSc2ccc3nnc(CCNS(=O)(=O)c4ccccc4)n3n2)n1	-19%	-3%	0%	-6%	?	3%
CCCC(c1nnnn1C1CCCCC1)N1CCN(c2ncccn2)CC1 (stereo not given)	0%	-4%	-18%	-7%	?	4%
Cc1noc(C)c1-c1nccc(-n2ccnc2)n1	5%	-4%	4%	/	-3%	/
COC(=O)[C@@H]1C[C@@]2(O)[C@@H](O)[C@@H](O)[C@@H](O)C[C@H]2N1Cc1cc(OC)cc(OC)c1	-2%	-27%	-3%	-23%	-2%	1%
CON(c1nc(Cl)nc(N(C)C)n1)S(=O)(=O)c1ccc(C)cc1	-23%	0%	-6%	27µM*	16µM*	/
Cc1cccc(Cl)c1NC(=S)N1CCN(c2ccc([N+](=O)[O-])cn2)CC1	-17%	0%	?	-14%	26µM*	/
O=c1[nH]c(CSc2ncnc3sc(-c4ccccc4)cc23)nc2ccccc12	14%	-12%	16µM*	-6%	13µM*	6%
CSc1ccc(NC(=O)C2(C)CCN2C(=O)C2(c3ccccc3)CC2)cc1 (stereo not given)	/	/	18µM*	-2%	?	/
COc1ccc(CN2CCC[C@]3(N[C@H](c4ccc(C(F)(F)F)cc4)[C@@H]4C(=O)N(C)C(=O)[C@@H]43)C2=O)cc1	/	/	23µM*	-3%	?	/
CCS(=O)(=O)NC(C)C(c1cccs1)N1CCN(c2ccc(OC)cc2)CC1 (stereo not given)	-11%	-1%	21µM*	5%	23µM*	1%
CO[C@H]1[C@H](O[C@H]2O[C@@H](C)[C@@H](O[C@@H]3C[C@](C)(O)[C@H](O)[C@H](C)O3)[C@@H](N(C)C)[C@@H]2O)[C@@H](CC=O)C[C@@H](C)[C@@H](O[C@H]2CC[C@H](N(C)C)[C@H](C)O2)/C=C\C=C/C[C@@H](C)OC(=O)C[C@H]1O	15%	10%[21.4 µM]	/	/	/	14%[21 µM]
O=c1c(-c2ccccc2)nc2cnc(Oc3ccccc3)nc2n1Cc1cccs1	-4%	-15%	-8%	/	?	/
COc1cccc(NC(=O)C2(C)CCN2C(=O)CCc2ccc(Cl)cc2Cl)c1 (stereo not given)	/	/	?	-10%	?	/
COc1ccc(NC(=O)Cn2ncc(Cl)c(Cl)c2=O)cc1S(=O)(=O)N1CCOCC1	-6%	?	12µM*	?	10µM*	-1%
COc1cccc(CNC(=O)c2ccc(CNS(=O)(=O)c3ccc(C)cc3)cc2)c1	9%	-9%	?	/	?	5%
O=c1[nH][nH]c2c1[C@H](c1ccccc1)O[C@H](C1CCCCC1)C2	/	/	-28%	12µM*	-29%	/
COc1cc(C(=O)N2C(=O)CCC2=O)cc(OC)c1OC	-22%	2%	5%	-25%	2%	1%
CCCOc1ccccc1NC(=O)c1ccc(N)cc1	2%	-7%	-18%	-6%	-4%	-2%
O=c1cnc2cnc(N3CCOCC3)nc2n1C1CC1	0%	-13%	0%	/	2%	/
CCOc1ccc2nc(NC(=O)c3ccoc3C)sc2c1	8%	-7%	9.2µM*	-16%	8.2µM*	6%
C[C@H]1CN([C@@H](C)CO)C(=O)c2cc(Br)cnc2O[C@@H]1CN(C)S(C)(=O)=O	/	/	7%	-9%	?	/
SMILES	VDR inh	GCN5L2 inh	DT40 TDP1 CPT	PLK1 PBD inh	TDP1 cell noCPT	TDP1 block
CC(=O)N1CCC[C@H]1C(=O)NCC1Cc2cc(F)cc(-c3ccc(F)c(C)c3)c2O1 (stereo not given in full)	/	/	-4%[9.04 µM]	/	-23%	/
O=C(Nc1cccc(F)c1)C1CCCN1S(=O)(=O)c1cccc2cccnc12 (stereo not given)	-17%	0%	18µM*	-7%	?	-1%
COc1cc(C(=S)N2CCCCC2)ccc1OCC(=O)Nc1ccccc1Cl	-9%	-5%	?	-28%	23µM*	5%
Cc1ccc(Cl)cc1N1CCN(Cc2nc3c(c(=O)[nH]c(=O)n3C)n2Cc2ccccc2F)CC1	-14%	-4%	?	1%	23µM*	7%
COc1cccc(Cn2c(=O)c(CCc3ccccc3)nc3cnc(OC)nc32)c1	5%	-8%	?	/	23µM*	/
COc1cccc(-c2csc(N3CCN(CC(=O)NNC(=O)c4ccc(Br)cc4)CC3)n2)c1	-7%	-3%	?	-7%	16µM*	3%
O=C(NCCc1csc(-c2ccc(F)cc2)n1)c1cccc(F)c1	18%	-7%	?	/	18µM*	3%
C=CCN1c2ccccc2C(=O)CS1(=O)=O	-8%	-6%	2%	-8%	?	1%
O=C(NCc1ccccc1)C(c1ccncc1)n1c(=O)c(-c2ccccc2)nc2ccccc21 (stereo not given)	/	/	-21%	-13%	?	/
CC(C)Oc1ccc(F)cc1-c1cc(C(=O)Nc2ccccc2)[nH]n1	/	/	?	0%	?	/
COc1ccc(CC(=O)N2CCN(c3ccccc3F)CC2)cc1OC	-3%	-6%	?	5%	?	/
Cc1cccc(NC(=S)NCC23C=CC(O2)C2C(=O)N(c4ccc(Cl)cc4)C(=O)C23)c1 (stereo not given)	?	-12%	?	-13%	21µM*	6%
O=C1CSC(=S)N1Cc1cccs1	-7%	/	?	-1%	18µM*	/
COc1ccc(OC)c(NC(=O)C2(C)CCN2CCOc2ccccc2)c1 (stereo not given)	/	/	23µM*	4%	?	/
CCOc1ccccc1N1CCN(C(=O)Nc2ccc(Cl)c(Cl)c2)CC1	/	?	/	/	/	3%
Cn1c(Oc2ccc3c(c2)OCO3)nc2c1c(=O)n(Cc1ccccc1)c(=O)n2C	-9%	-1%	?	-19%	?	-12%
CCOc1ccc(CCNC(=O)Cn2cccc2C(=O)c2ccccc2C)cc1OCC	-4%	1%	?	-13%	?	5%
Cc1cccc(-n2nc3c(c2NC(=O)CCCl)CSC3)c1	-8%	-19%	?	-19%	?	/
COc1ccc(-c2csc(NC(=O)CS(=O)(=O)c3ccccc3)n2)cc1	12%	0%	?	5%	23µM*	/
